“And” between values parts separate entries of the source, which are not always exact repeats. Identical values can stand only once. Records with an inconclusive call do not appear. The source made the active and inactive calls. Unless noted, calls come from the whole dose curve; as a rule, active = well fitted curve in the direction sought with a large enough effect in the repeat runs; inconclusive = weak or mixed curves; inactive = no such curve, though single readings can be large; an effect the other way counts as inactive or inconclusive.

The nature of assay [1]: qHTS assay to identify small molecule antagonists of the retinoid acid receptor (RAR) signaling pathway - cell viability counter screen (AID 1159551). Note: nearly all actives have a fitted effect of over 35% in size. Note: potency is the fitted concentration of half-maximal effect. A digest of the protocol: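 Viability of C3RL4 cells is quantified from ATP by luminescence after 6 h treatment at 37 C with compounds and 1 uM retinol.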
Background: In qHTS, concentration-response curves come from the screen itself.

Assay [2] is described as follows: qHTS assay to identify small molecule antagonists of the estrogen related receptor (ERR) signaling pathway from Tox21 library - cell viability counter screen (AID 1224834). Note: nearly all actives have a fitted effect of over 30% in size. Note: potency is the fitted concentration of half-maximal effect. A digest of the protocol:
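In this quantitative HTS format, ERR cells receive compounds in DMSO and are incubated for 17.5 h at 37 C. Live-cell protease activity is then detected with CellTiter-Fluor.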

For assay [3], the target named is Luciferin 4-monooxygenase (Photinus pyralis) (UniProt P08659). Nature of the assay: qHTS assay to identify small molecule inhibitors of firefly luciferase (AID 1224835). Note: nearly all actives have a fitted effect of over 25% in size. Note: potency is the fitted concentration of half-maximal effect. The gist of the method:
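Biochemical qHTS: compounds run as interplate titrations against purified firefly enzyme, with D-luciferin and ATP each at its KM concentration. Light output recorded by CCD imaging.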

A short description of assay [4]: qHTS assay to identify small molecule agonists of the constitutive androstane receptor (CAR) signaling pathway - cell viability counter screen (AID 1224836). Note: nearly all actives have a fitted effect of over 45% in size. Note: potency is the fitted concentration of half-maximal effect. A digest of the protocol: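 Using CellTiter-Fluor, viability of HepG2 cells harbouring hCAR and CYP2B6-2.2kb was measured following 23 h incubation with a 15-concentration compound series plus PK11195 (0.75 uM final).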

A short description of assay [5]: qHTS assay to identify small molecule antagonists of the constitutive androstane receptor (CAR) signaling pathway - cell viability counter screen (AID 1224837). Note: nearly all actives have a fitted effect of over 45% in size. Note: potency is the fitted concentration of half-maximal effect. The gist of the method: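 In quantitative HTS format, compounds at 15 concentrations were applied to HepG2 cells double-transfected with hCAR and CYP2B6-2.2kb under 50 nM CITCO stimulation; live-cell protease activity was read after 23 hr via CellTiter-Fluor.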

Assay [6] is described as follows: qHTS RealTime-Glo MT Cell Viability Assay in HepG2 cells - 24 hour (AID 1224867). Note: nearly all actives have a fitted effect of over 50% in size. Note: potency is the fitted concentration of half-maximal effect. The gist of the method:
(§1)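 Real-time, nonlytic viability: 600 HepG2 cells/well mixed with NanoLuc enzyme plus prosubstrate; 5 h settle, compound (DMSO) added by pintool; luminescence monitored over 40 h at 37 C.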

Assay [7] in a line: qHTS RealTime-Glo MT Cell Viability Assay in HEK293 cells - 32 hour (AID 1224868). Note: nearly all actives have a fitted effect of over 50% in size. Note: potency is the fitted concentration of half-maximal effect. The gist of the method:
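Cells + reagent dispensed (600 cells/well, HEK293) → 5 h at 37 C/5% CO2 → 23 nL compound in DMSO pinned → 40 h at 37 C → luminescence read at 0, 8, 16, 24, 32, 40 h.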

A short description of assay [8]: A CellTox Green Cytotoxicity Assay to monitor cytotoxicity in HepG2 cells - 40 hour (AID 1224879). Note: potency is the fitted concentration of half-maximal effect; nearly all actives have a fitted effect of over 40% in size. The gist of the method:
(§2)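 Fluorescent DNA-binding dye, 600 HepG2 cells/well, 5 h preincubation then compound in DMSO; same plates read at 0–40 h, 37 C.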

Assay [9] can be described thus: A CellTox Green Cytotoxicity Assay to monitor cytotoxicity in HepG2 cells - 32 hour (AID 1224883). Note: nearly all actives have a fitted effect of over 50% in size. Note: potency is the fitted concentration of half-maximal effect. A digest of the protocol: as §2
Assay [10] can be described thus: qHTS RealTime-Glo MT Cell Viability Assay in HepG2 cells - 16 hour (AID 1224885). Note: nearly all actives have a fitted effect of over 50% in size. Note: potency is the fitted concentration of half-maximal effect. A digest of the protocol:
as §1

The nature of assay [11]: qHTS assay to identify small molecule agonists of the sonic hedgehog signaling (Shh) pathway - cell viability counter screen (AID 1259366). Note: nearly all actives have a fitted effect of over 50% in size. Note: potency is the fitted concentration of half-maximal effect. The gist of the method: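 Same-well cytotoxicity read. Gli1-Luc reporter 3T3 cells; compounds 24hr, 37C/5% CO2; CellTiter-Fluor fluorescence.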
Assay [12] in a line: qHTS assay to identify small molecule antagonists of the sonic hedgehog signaling (Shh) pathway - cell viability counter screen (AID 1259367). Note: nearly all actives have a fitted effect of over 55% in size. Note: potency is the fitted concentration of half-maximal effect. The gist of the method: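 Tox21 library chemicals were tested on a Gli1-Luc NIH/3T3 clone (2,000 cells/well) stimulated by conditioned medium; viability was quantified as fluorescence from CellTiter-Fluor reagent added at 23 hr.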
Assay [13] concerns the target Estrogen receptor (Homo sapiens) (UniProt P03372). Nature of the assay: qHTS assay to identify small molecule agonists of the estrogen receptor alpha (ER-alpha) signaling pathway in the presence of an antagonist (AID 1259383; calls by dose curve; note: top concentration of the series differs between compounds; nearly all actives have a fitted effect of over 15% in size). A digest of the protocol: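 ER-alpha agonism measured under antagonist challenge: 10.0nM ICI-182,780 (final) plus compound, 15 concentrations, 22hr, VM7Luc4E2 ERE-luciferase cells. Read by luminescence.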

The nature of assay [14]: qHTS assay to identify small molecule agonists of the estrogen receptor alpha (ER-alpha) signaling pathway in the presence of an antagonist - cell viability counter screen (AID 1259386).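 Note: cells exposed to compounds for 22 h at 37 °C before the viability read; nearly all actives have a fitted effect of over 30% in size.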 Note: potency is the fitted concentration of half-maximal effect. The gist of the method:
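Steps: 5-day stripped-FBS culture; seed and incubate 24hr; add ICI-182,780 (10.0nM final); pin 15-point compound titration; incubate 22hr at 37C; add CellTiter-Fluor at 21hr; read fluorescence.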

A short description of assay [15]: qHTS assay to identify small molecule antagonists of the TGF-beta/Smad signaling pathway - cell viability counter screen (AID 1346824). Note: nearly all actives have a fitted effect of over 50% in size. A digest of the protocol: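 SBE-bla HEK 293T cells, incubated overnight, then compound plus 0.25 ng/mL TGF-beta1 (stock added) for 5 hr at 37 C. Viability was read in the same wells by CellTiter-Glo luminescence after 30 min at room temperature.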

A short description of assay [16]: qHTS assay to identify small molecule agonists of the TGF-beta/Smad signaling pathway - cell viability counter screen (AID 1346829). Note: top concentration of the series differs between compounds; nearly all actives have a fitted effect of over 45% in size. The gist of the method: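 Here the cytotoxicity of library compounds is measured in SBE-bla HEK 293T cells treated for 5 hr, using CellTiter-Glo added to wells already read for the beta-lactamase reporter.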
The nature of assay [17]: Caspase-3/7 induction in CHO-K1 cells by small molecules, qHTS cell viability counter screen (AID 1346979). Note: nearly all actives have a fitted effect of over 35% in size. Note: potency is the fitted concentration of half-maximal effect. The gist of the method:
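CellTiter-Fluor viability check, qHTS format: wild-type CHO-K1, 16hr compound treatment, 1hr reagent incubation, fluorescence read.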

The nature of assay [18]: A CellTox Green Cytotoxicity Assay to monitor cytotoxicity in HEK293 cells - 8 hour (AID 1224884). Note: nearly all actives have a fitted effect of over 35% in size. Note: potency is the fitted concentration of half-maximal effect. The gist of the method:
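Homogeneous no-lysis format: HEK293 cell suspension mixed with CellTox Green reagent, seeded, incubated 5 h at 37 C/5% CO2, then dosed by pintool with compound in DMSO.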

Assay [19] deals with Cytochrome P450 2C9 (Homo sapiens) (UniProt P11712). Nature of the assay: Cytochrome P450 Family 2 Subfamily C Member 9 (CYP2C9) small molecule antagonists: luciferase reporter qHTS assay (AID 1671198). A digest of the protocol:
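P450-Glo proluciferin substrate with CYP2C9 enzyme; 10 min RT preincubation, then NADPH regeneration 1 h at 37C; luciferin detection reagent 20 min RT, luminescence in relative luminescence units.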

In assay [20] the target is Nuclear receptor subfamily 1 group I member 2 (Homo sapiens) (UniProt O75469). As to the kind of experiment: Human pregnane X receptor (PXR) small molecule agonists, qHTS assay (AID 1346982). Note: nearly all actives have a fitted effect of over 35% in size. Note: potency is the fitted concentration of half-maximal effect. The gist of the method:
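After plating in 5% charcoal-stripped FBS and a 5 hr rest, PXR-Luc HepG2 cells received compounds in DMSO. Following 24 hr at 37 C, ONE-Glo was added and light output read.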

Chain of Luciferin 4-monooxygenase (Photinus pyralis) (P08659 whole entry, looked up): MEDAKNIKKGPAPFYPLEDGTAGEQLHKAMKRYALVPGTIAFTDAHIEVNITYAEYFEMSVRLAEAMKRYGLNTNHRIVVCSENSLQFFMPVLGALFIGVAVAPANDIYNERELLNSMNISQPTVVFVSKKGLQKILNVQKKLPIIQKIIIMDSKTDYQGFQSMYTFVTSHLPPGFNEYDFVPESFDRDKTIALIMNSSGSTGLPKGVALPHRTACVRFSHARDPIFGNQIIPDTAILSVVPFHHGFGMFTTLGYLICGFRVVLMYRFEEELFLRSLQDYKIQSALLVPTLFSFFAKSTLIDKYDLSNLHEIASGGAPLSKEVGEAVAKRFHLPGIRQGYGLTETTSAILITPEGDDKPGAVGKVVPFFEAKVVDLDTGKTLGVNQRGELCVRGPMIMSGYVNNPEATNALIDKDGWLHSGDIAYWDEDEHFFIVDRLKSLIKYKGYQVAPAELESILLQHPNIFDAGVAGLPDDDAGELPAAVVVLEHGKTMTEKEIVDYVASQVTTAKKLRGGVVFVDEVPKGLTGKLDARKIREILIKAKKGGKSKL
Chain of Estrogen receptor (Homo sapiens) (P03372 whole entry, looked up): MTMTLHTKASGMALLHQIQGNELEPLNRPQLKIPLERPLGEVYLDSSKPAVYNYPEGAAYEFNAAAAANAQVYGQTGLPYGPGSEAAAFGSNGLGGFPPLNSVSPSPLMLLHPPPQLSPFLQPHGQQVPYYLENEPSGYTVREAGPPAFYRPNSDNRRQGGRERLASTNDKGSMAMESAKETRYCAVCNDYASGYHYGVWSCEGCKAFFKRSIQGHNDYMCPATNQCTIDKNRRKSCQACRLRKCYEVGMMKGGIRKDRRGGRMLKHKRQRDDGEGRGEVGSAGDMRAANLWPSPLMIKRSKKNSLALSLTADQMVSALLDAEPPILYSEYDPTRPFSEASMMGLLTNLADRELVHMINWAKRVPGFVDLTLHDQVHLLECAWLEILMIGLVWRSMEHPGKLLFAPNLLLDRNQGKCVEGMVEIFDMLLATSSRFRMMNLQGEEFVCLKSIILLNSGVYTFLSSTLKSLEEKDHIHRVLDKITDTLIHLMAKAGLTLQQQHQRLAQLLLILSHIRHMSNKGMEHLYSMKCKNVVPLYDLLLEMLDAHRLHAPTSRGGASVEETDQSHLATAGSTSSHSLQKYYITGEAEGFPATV
Chain of Cytochrome P450 2C9 (Homo sapiens) (P11712 whole entry, looked up): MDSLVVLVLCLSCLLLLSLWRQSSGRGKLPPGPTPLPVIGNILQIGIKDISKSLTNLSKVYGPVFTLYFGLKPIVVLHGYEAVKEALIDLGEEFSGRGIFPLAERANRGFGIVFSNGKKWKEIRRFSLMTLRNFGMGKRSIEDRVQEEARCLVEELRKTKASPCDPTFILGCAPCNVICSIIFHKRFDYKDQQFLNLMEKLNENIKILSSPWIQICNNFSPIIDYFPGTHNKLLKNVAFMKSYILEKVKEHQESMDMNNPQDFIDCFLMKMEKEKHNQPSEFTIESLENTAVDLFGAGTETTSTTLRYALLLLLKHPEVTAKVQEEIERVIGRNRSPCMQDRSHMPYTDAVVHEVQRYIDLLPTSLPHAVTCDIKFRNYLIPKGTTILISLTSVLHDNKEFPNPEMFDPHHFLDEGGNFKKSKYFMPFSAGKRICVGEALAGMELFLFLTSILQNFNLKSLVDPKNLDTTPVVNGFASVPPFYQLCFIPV
Chain of Nuclear receptor subfamily 1 group I member 2 (Homo sapiens) (O75469 whole entry, looked up): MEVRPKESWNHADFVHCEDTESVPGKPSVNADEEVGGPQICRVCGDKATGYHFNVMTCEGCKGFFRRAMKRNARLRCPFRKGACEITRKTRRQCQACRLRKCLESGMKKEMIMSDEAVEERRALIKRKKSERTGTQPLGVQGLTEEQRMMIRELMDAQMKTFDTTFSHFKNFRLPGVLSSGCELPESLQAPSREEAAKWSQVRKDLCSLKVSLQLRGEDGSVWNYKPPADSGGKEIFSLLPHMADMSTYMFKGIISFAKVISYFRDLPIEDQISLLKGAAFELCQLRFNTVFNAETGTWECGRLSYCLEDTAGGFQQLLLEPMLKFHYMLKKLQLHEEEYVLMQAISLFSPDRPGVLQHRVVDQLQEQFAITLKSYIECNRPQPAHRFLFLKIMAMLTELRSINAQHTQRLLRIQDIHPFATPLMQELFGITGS

Take `O=[N+]([O-])c1c(Cl)c(Cl)cc(Cl)c1Cl`: the Potency result in assay [1], in assay [2], in assay [3], in [4], in assay [5] and in assay [6] was “inactive” throughout. The Potency entry in [7], in [10], in assay [11], in assay [12], in assay [14] and in assay [15] was “inactive” in each case. The Potency entry in assay [17] is “inactive”. Also, the Potency in assay [8] and in assay [9] was 54.9 µM (active) each time. In addition, the result in assay [13] and in [16] was inactive.
Regarding `OCC(c1ccc(Cl)cc1)c1ccc(Cl)cc1`, the Potency was 48.6 µM (active) in [2]; 34.7 µM (active) in assay [7]; 38.9 µM (active) in assay [8]; 38.9 µM (active) in assay [9]; 43.6 µM (active) in [18]; 12.6 µM (active) in assay [19]. Besides, the Potency result in [3], in [14] and in [15] was “inactive” throughout. Further, the outcome in assay [13] and in [16] was inactive.
For `O=C(c1ccccc1)C(Cl)Cl`, the Potency was 61.1 µM (active) in assay [2]; 61.1 µM (active) in assay [4]; 54.5 µM (active) in assay [5]; 38.9 µM (active) in [7]; 68.6 µM (active) in [11]; 27.3 µM (active) in assay [17]. Further, the Potency result in assay [3], in assay [9], in assay [18], in assay [14] and in assay [15] was “inactive” throughout. The result in assay [13] and in assay [16] was inactive.
For the compound `Nc1ccc([N+](=O)[O-])cc1`, the Potency was 15.4 µM (active) in assay [2]; 30.6 µM (active) in assay [5]; 38.9 µM (active) in assay [7]; 43.6 µM (active) in assay [8]; 43.6 µM (active) in assay [9]; 30.6 µM (active) in assay [11]. Moreover, the Potency in assay [14] was 27.3 µM (active); in [17], 43.3 µM (active); in assay [20], 61.1 µM (active); in [19], 25.2 µM (active). The Potency entry in assay [6], in assay [10] and in assay [15] was “inactive” throughout. The compound was classed as inactive in [16].
Take `CC1COC(Cn2cncn2)(c2ccc(Oc3ccc(Cl)cc3)cc2Cl)O1` (stereo unspecified): the Potency entry in [1], in assay [3], in assay [18], in assay [11] and in assay [12] was “inactive” each time. The Potency was 27.3 µM (active) in assay [2]; 19.5 µM (active) in [7]; 24.3 µM (active) in assay [17]; 61.1 µM (active) in [20]; 1.12 µM (active) in [19]. The result in [13] and in [16] was inactive.
As for `CN1CSC(=S)N(C)C1`, the Potency result in [1], in assay [3], in assay [18], in assay [10], in assay [14] and in assay [15] was “inactive” each time. Moreover, the Potency is 6.08 µM (active) and 13.6 µM (active) in assay [2]; 4.83 µM (active) and 15.3 µM (active) in assay [4]; 5.42 µM (active) and 7.67 µM (active) in assay [5]; 17.3 µM (active) in assay [6]; 17.3 µM (active) and 24.5 µM (active) in assay [7]; 12.2 µM (active) and 10.9 µM (active) in assay [8]. Besides, the Potency is 10.9 µM (active) and 21.8 µM (active) in [9]; 2.42 µM (active) and 6.09 µM (active) in assay [11]; 3.05 µM (active) and 13.6 µM (active) in [12]; 1.36 µM (active) and 7.67 µM (active) in assay [17]; 5.43 µM (active) in assay [20]; 8.91 µM (active) in [19]. Further, the result in assay [13] and in [16] was inactive.
For the compound `Cc1ccc(N(SC(F)(Cl)Cl)S(=O)(=O)N(C)C)cc1`, the Potency in [1] is 48.6 µM (active); in assay [2], 30.6 µM (active); in [3] it was 44.8 µM (active); in assay [4], 30.6 µM (active); in assay [5], 24.3 µM (active); in assay [6], 11 µM (active). Moreover, the Potency is 5.49 µM (active) in assay [7]; 6.92 µM (active) in [8]; 6.92 µM (active) in [9]; 21.9 µM (active) in assay [18]; 15.5 µM (active) in assay [10]; 4.86 µM (active) in assay [11]. Moreover, the Potency in assay [12] is 17.2 µM (active); in [17], 4.33 µM (active); in [19] it was 5.64 µM (active). The Potency entry in assay [14], in assay [15] and in [20] was “inactive” throughout. Also, the call in assay [16] was inactive.
